High-throughput results deposited in PubChem BioAssay by Broad Institute.
aSyn 5UTR act – Activators via SNCA 5'UTR binding, MLPCN. hit rate 7.1% among 300,000. alpha-synuclein 5'UTR reporter, activators screen. activity score, % (tested at 7.5 µM), hits read low; in the data active = activity score below about -60%
* = called active by the depositor. Not all results are given here.

SMILES	aSyn 5UTR act
COc1cc2nc(N(C)C)nc(N)c2cc1OC	-78*
COc1ccc(CNC(=O)Cn2cccc2C(=O)c2ccccc2)cc1	-69*
CCN(CC)CCNC(=O)c1ccc(NC(=O)c2ccc(S(=O)(=O)N3CCCCCC3)cc2)cc1	-64*
c1ccn2c(SCc3cn4ccsc4n3)nnc2c1	-166*
Cc1sc(NC(=O)CS(=O)(=O)c2ccccc2)c(C#N)c1C	-87*
CCCNC(=O)c1cc(-c2ccc(Br)cc2)on1	-85*
Cc1cccc(-n2ncc3c(NCCCO)ncnc32)c1	-101*
CC1=NN(C(N)=S)C(=O)C1N=Nc1ccc(Cl)cc1Cl (configuration not stated)	-184*
CCc1ccc(-c2csc(-c3c[nH]c4ccccc34)n2)cc1	-308*
Cc1ccc(-c2cn(-c3ccccc3)c(SCC(=O)NC3CCS(=O)(=O)C3)n2)cc1C (configuration not stated)	-143*
Cc1ccc(C2=Nc3ccccc3SC(c3cccc([N+](=O)[O-])c3)C2)cc1 (configuration not stated)	-113*
CC(C)c1ccc(NC(=O)c2sccc2-n2cccc2)cc1	-146*
Nc1nc(N)c2sc3nc4c(cc3c2n1)CCC4	-107*
CCc1ccc(NC(=O)Nc2ccon2)cc1	-136*
Cc1ccccc1NC(=O)Nc1ccc2c(c1)CCC2	-141*
COc1ccccc1NCC(=O)N/N=C(\C)c1cccs1	-92*
Nc1ccc2nc(-c3ccc(N)c(Cl)c3)[nH]c2c1	-115*
CS(=O)(=O)c1nc(-c2ccccc2)cc(C(F)(F)F)n1	-111*
Cc1ccc(NC(=O)Nc2ccccc2)cc1[N+](=O)[O-]	-145*
CCCOc1ccc(OCCSc2ncccn2)cc1	-167*
N#C/C(=C/c1ccccc1[N+](=O)[O-])c1nc(C2CC2)cs1	-301*
O=C(Nc1ncccc1Cl)c1ccc2c(c1)OCCO2	-119*
CC(=O)c1cc(C#N)c(SCc2ccc(F)cc2)nc1C	-98*
Cc1ccc(C)c(OCc2cc(C(=O)N3C[C@@H](C)O[C@@H](C)C3)no2)c1	-131*
Cc1ccc(C(=O)COC(=O)c2cccs2)cc1	-114*
SMILES	aSyn 5UTR act
CN1CCSc2ccc(C(=O)Nc3cccc(F)c3)cc21	-134*
Cc1cc(N2CCOCC2)ccc1/C=C1\SC(=O)N(C(C)C)C1=O	-115*
O=S(=O)(Nc1cc(Sc2cccc3cccnc23)c(O)c2ccccc12)c1ccccc1	-139*
O=C(NNc1nc2cc3c(cc2s1)OCCO3)c1ccccc1	-141*
Cc1cc(N2CCN(c3ccccc3F)CC2)nc2cc(O)ccc12	-64*
CCOC(=O)c1sc(Nc2nc3c(OC)cccc3s2)nc1C	-164*
COc1ccc(OC)c(-c2cc(C(=O)Nc3c(C)nn(Cc4ccccc4)c3C)no2)c1	61
COc1ccccc1C1CC(=O)Nc2cc(C)c(C)cc21 (configuration not stated)	63
CC(=O)Nc1nc(-c2ccccc2)ns1	-108*
C=CCSc1nnc(-c2ccc([N+](=O)[O-])cc2)o1	-140*
COc1ccc(/C=C2\CCC(C3CCCC3)C2=O)cc1OC (configuration not stated)	-75*
CCC(=O)Nc1ccc(OCc2nc3ccccc3s2)cc1	-125*
Cc1ccc(/C=C2\SC(=S)N(CC3CCCO3)C2=O)o1 (configuration not stated)	-68*
Cc1cc(NC(=O)COc2cccc3cccnc23)no1	-96*
CN1CCN(c2ccc(NC(=S)NC(=O)c3cccc4c(Cl)cccc34)cc2)CC1	-128*
Cc1cccc(/C(N)=N/OC(=O)CCc2ccccc2)c1	-157*
Cc1csc(NC(=O)Cc2c[nH]c3ccccc23)n1	-95*
O=C(NC(=S)Nc1ccc(Cl)cn1)c1cccs1	-92*
Cc1ccc(C(=O)Nc2cc3ccccc3oc2=O)cc1	111
O=C(Nc1ccc(NC(=O)C2CC2)nc1)c1ccccc1F	-95*
O=C(NCc1cccs1)c1noc2c1CCCCC2	-144*
CS(=O)(=O)c1sc(C#N)c2c1C(=O)CC(c1ccccc1)C2 (configuration not stated)	81
CC(=O)c1sc(NC(=O)c2ccc(C(C)(C)C)cc2)nc1C	-107*
Cc1cccc(N=Nc2ccc(O)c3ncccc23)c1	73
O=C(Nc1ccc(SC(F)F)cc1)C12CCC(CC1)C2	-80*
SMILES	aSyn 5UTR act
CN1CCN(Cc2cc(COCc3ccccc3)c3cccnc3c2O)CC1	99
CC(Cc1cccs1)NC(=O)Nc1cccc(Cl)c1 (configuration not stated)	-62*
Cn1nc(-c2ccccn2)nc2c(=O)n(C)c(=O)nc1-2	94
CC(C)n1cnc2cc(NCc3ccccn3)ccc21	-97*
Cc1cc(C)n(-c2ccc(C(=O)OCc3ccccc3)cc2)n1	-68*
COc1ccc(N2CCN(c3ncccn3)CC2)cc1	-130*
O=C(C#Cc1ccccc1)NCc1ccccc1F	-70*
CS(=O)Cc1cc(Sc2ccccc2)nc(-c2cccnc2)n1 (configuration not stated)	-66*
O=C(N/N=C\c1ccc(Cl)s1)C1COc2ccccc2O1 (configuration not stated)	-67*
Clc1ccccc1-c1nnc(-c2ccc3c(c2)OCO3)o1	-82*
COc1ccccc1C(=O)Nc1cc2cc(Cl)ccc2oc1=O	-123*
COc1cc(OC)c2c(=O)cc(-c3ccccc3)oc2c1	-102*
CS(=O)(=O)c1ccc(Cl)c(NC(=O)CCl)c1	-88*
O=C(N/N=C/c1ccc(OC(=O)c2ccco2)cc1)c1ccccn1	-123*
O=S(=O)(Nc1ccc2c(c1)OCCO2)c1cccs1	-91*
O=C(c1cc(COc2ccc(F)cc2Cl)on1)N1CC2C[C@@H]3CC1C[C@H](C2)C3	-190*
Cn1c(SCc2ccc(Br)cc2)nnc1-c1ccccn1	-93*
CCOC(=O)c1ccc(-c2ccc(/C=C(\C#N)C(=O)NCC3CCCO3)o2)cc1 (configuration not stated)	-85*
Cc1ccc2c(c1)C(=O)C(=O)N2CCCOc1ccccc1	-68*
Cc1ccc(C2=NN3C(=O)c4ccccc4C3C2)cc1 (configuration not stated)	-170*
O=C(Nc1nc2c(F)c(F)c(F)cc2s1)c1ccco1	-179*
CCSc1ncc(/C=N/Nc2ccc([N+](=O)[O-])cc2)n1C	-194*
Cc1cc2oc3ccc(NCCCN4CCOCC4)cc3c(=O)c2cc1C	-97*
CC(C)=CCc1c(O)cc2oc3c(CC=C(C)C)c(O)c(O)c(CC=C(C)C)c3c(=O)c2c1O	62
Cc1ccccc1C(=O)NC(CC(C)C)C(=O)OCc1cc(=O)n2cc(Br)ccc2n1 (configuration not stated)	-73*
SMILES	aSyn 5UTR act
COc1ccc(C(=O)NNC(=S)NC(=O)C(C)(C)C)cc1	60
CC(=O)c1ccc(/C=C/c2nc3ccccc3n2C)o1	-91*
O=C(Nc1ccccc1)Nc1ccc2c(c1)CCC2	-135*
Cc1sc(NC(=O)C2CCCCC2)c(C#N)c1-c1ccccc1	-237*
Cc1ccc(-c2cc(C(=O)N/N=C/c3c[nH]c4ccccc34)[nH]n2)cc1	78
Oc1ccc(C2C(c3ccccc3)=NN=C(c3ccccc3F)N2O)c(O)c1 (configuration not stated)	-91*
COc1ccc(C(=O)Nc2nc3ccccc3s2)cc1	67
COc1ccccc1-n1cnc2cc(NCc3ccco3)ccc21	53
CCn1c(C)nc2cc(C(=O)NNC(=S)Nc3ccccc3Cl)ccc21	-110*
O=C(Nc1ccccc1)NC1CCCCCCC1	-106*
